Experimental findings from paper PMC7862700, “An all-to-all approach to the identification of sequence-specific readers for epigenetic DNA modifications on cytosine” are described below.

Assay in all cases: DAPPL (digital affinity profiling via proximity ligation, sequencing); 10 mM Tris-HCl pH 7.5, 50 mM NaCl, 1 mM DTT, 4% glycerol, room temperature, 30 min; GST-TFs on glutathione beads, 16-mer random dsDNA library, 0.1% formaldehyde crosslink after washing; high values mean tight binding
The target of one test is T1, FLI1 (Homo sapiens, UniProt Q01543 1-452).
T1 sequence: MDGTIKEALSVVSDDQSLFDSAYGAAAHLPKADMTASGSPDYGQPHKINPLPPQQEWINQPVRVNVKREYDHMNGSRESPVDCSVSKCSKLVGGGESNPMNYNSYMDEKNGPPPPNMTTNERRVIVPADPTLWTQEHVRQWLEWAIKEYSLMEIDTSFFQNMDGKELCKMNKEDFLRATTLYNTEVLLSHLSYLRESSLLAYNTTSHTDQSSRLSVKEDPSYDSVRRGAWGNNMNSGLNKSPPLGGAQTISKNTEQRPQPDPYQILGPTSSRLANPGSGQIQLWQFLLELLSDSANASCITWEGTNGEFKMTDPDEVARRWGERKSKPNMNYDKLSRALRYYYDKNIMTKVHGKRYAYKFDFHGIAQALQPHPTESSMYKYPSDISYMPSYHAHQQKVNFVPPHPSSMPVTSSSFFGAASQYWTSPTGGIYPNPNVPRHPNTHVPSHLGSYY
The following applies: protein: recombinant; tags: N-terminal GST; dsDNA, one strand shown. Put shortly:
(§1)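 After expression in yeast as GST fusions, human transcription factors were bound to glutathione beads, DNA-barcoded and mixed with a tag-only sample. The pools were incubated with 200 nmole of a 16-mer random double-stranded DNA library in Tris/NaCl/DTT/glycerol buffer (30 min, room temperature), washed and crosslinked with 0.1% formaldehyde. Proximity ligation with BsaI/T4 ligase ran for 1 h at 37 °C, before PCR amplification and sequencing on an Illumina NextSeq500. Binding signal is a hexamer's read frequency for a factor divided by its frequency for the tag-only sample.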

The target in the next test is T2, ELK1 (Homo sapiens, UniProt P19419 1-428).
T2 sequence: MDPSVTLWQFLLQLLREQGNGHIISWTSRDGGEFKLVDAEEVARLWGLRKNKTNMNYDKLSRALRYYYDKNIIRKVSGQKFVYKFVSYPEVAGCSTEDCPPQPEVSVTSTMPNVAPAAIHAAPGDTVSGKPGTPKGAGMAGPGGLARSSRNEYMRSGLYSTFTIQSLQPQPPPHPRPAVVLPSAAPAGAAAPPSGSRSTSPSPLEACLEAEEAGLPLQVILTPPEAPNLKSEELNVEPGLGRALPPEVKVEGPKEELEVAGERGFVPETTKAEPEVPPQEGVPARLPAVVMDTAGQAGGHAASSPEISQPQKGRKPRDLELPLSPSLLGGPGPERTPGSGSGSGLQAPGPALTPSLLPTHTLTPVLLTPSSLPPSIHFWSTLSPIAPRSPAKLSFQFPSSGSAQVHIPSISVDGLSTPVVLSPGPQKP
As to conditions: protein: recombinant; tags: N-terminal GST; dsDNA, one strand shown. Put shortly: as §1

In the next test the target is T3, GABPA (Homo sapiens, UniProt Q06546 1-454).
T3 sequence: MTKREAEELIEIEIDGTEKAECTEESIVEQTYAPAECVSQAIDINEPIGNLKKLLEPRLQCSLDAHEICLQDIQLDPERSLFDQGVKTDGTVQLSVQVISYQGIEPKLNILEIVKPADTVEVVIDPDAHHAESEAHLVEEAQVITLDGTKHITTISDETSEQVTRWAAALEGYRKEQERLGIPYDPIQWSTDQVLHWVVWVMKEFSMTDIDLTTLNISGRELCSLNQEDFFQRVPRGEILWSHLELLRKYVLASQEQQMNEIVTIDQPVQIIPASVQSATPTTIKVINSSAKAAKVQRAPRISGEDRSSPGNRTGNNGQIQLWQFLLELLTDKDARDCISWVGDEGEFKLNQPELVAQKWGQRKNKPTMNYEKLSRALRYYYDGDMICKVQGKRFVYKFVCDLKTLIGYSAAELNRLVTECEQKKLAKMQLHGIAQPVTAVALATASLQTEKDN
As to conditions: protein: recombinant; tags: N-terminal GST; dsDNA, one strand shown. Put shortly: as §1

A further test concerns the target T4, ERG (Homo sapiens, UniProt P11308 1-479).
T4 sequence: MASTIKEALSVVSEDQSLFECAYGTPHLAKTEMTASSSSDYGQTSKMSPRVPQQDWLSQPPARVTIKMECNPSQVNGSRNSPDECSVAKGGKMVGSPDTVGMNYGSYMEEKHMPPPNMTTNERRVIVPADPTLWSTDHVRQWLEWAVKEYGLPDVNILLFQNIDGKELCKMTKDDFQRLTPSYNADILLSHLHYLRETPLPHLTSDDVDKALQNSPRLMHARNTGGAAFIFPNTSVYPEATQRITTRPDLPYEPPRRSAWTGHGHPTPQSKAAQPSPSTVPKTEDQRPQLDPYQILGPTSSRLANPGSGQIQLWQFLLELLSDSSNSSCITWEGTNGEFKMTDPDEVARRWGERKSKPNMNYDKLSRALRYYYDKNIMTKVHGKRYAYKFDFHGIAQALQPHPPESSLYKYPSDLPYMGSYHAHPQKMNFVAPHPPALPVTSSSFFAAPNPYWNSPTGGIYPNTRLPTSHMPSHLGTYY
The following applies: protein: recombinant; tags: N-terminal GST; dsDNA, one strand shown. The gist of the method:
as §1

The target in another test is ELF1 (Homo sapiens, UniProt P32519 1-619). As to conditions: protein: recombinant; tags: N-terminal GST; dsDNA, one strand shown. Put shortly: as §1
The target in a further test is T5, EHF (Homo sapiens, UniProt Q9NZC4 1-300).
T5 sequence: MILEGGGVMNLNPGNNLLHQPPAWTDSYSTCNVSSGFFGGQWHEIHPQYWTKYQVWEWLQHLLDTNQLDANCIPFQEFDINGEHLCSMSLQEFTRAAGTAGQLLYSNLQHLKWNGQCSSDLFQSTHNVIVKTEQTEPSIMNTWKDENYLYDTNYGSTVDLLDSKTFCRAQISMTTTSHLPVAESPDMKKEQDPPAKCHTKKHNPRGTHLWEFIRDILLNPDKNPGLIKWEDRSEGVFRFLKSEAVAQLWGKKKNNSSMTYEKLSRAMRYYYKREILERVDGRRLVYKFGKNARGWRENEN
As to conditions: protein: recombinant; tags: N-terminal GST; dsDNA, one strand shown. Put shortly:
as §1

Another test addresses SPI1 (Homo sapiens, UniProt P17947 1-270). As to conditions: protein: recombinant; tags: N-terminal GST; dsDNA, one strand shown. Put shortly:
as §1

A further test concerns the target SPIB (Homo sapiens, UniProt Q01892 1-262). The following applies: protein: recombinant; tags: N-terminal GST; dsDNA, one strand shown. The gist of the method:
as §1

The next test deals with T6, ELK3 (Homo sapiens, UniProt P41970 1-407).
T6 sequence: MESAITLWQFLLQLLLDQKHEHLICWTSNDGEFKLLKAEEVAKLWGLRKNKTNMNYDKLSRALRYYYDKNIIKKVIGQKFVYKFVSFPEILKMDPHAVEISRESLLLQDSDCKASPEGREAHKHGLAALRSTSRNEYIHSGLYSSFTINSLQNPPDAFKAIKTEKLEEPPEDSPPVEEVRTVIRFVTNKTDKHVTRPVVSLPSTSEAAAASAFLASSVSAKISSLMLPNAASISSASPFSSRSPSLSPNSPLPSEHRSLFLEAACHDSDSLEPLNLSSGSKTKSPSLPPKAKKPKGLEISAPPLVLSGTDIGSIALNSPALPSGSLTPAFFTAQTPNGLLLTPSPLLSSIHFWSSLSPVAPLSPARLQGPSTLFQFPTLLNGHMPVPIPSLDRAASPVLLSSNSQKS
As to conditions: protein: recombinant; tags: N-terminal GST; dsDNA, one strand shown. The gist of the method:
as §1

A further test has as its target T7, FEV (Homo sapiens, UniProt Q99581 1-238).
T7 sequence: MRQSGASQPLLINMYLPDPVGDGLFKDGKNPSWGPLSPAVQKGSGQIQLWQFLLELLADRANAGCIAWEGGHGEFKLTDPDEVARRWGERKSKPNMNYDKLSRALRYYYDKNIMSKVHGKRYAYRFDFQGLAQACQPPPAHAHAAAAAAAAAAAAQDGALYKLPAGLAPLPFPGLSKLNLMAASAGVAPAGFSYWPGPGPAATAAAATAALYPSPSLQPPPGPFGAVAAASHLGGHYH
The following applies: protein: recombinant; tags: N-terminal GST; dsDNA, one strand shown. The gist of the method: as §1

The next test concerns the target ETV5 (Homo sapiens, UniProt P41161 1-510). As to conditions: protein: recombinant; tags: N-terminal GST; dsDNA, one strand shown. The gist of the method:
as §1

Another test concerns the target HSF1 (Homo sapiens, UniProt Q00613 1-529). As to conditions: protein: recombinant; tags: N-terminal GST; chain copies: 3; dsDNA, one strand shown. Put shortly:
as §1

Another test has as its target T8, SPIC (Homo sapiens, UniProt Q8N5J4 1-248).
T8 sequence: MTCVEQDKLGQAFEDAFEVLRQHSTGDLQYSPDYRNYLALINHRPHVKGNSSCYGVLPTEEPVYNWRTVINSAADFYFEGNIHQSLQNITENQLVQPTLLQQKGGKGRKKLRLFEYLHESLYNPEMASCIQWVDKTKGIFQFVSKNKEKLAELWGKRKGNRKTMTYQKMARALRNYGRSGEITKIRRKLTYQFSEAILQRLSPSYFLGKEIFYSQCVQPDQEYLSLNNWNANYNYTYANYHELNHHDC
The following applies: protein: recombinant; tags: N-terminal GST; dsDNA, one strand shown. The gist of the method: as §1

The next test addresses ELF4 (Homo sapiens, UniProt Q99607 1-663). As to conditions: protein: recombinant; tags: N-terminal GST; dsDNA, one strand shown. The gist of the method: as §1
The next test concerns the target T9, ELK4 (Homo sapiens, UniProt P28324-2 1-405).
T9 sequence: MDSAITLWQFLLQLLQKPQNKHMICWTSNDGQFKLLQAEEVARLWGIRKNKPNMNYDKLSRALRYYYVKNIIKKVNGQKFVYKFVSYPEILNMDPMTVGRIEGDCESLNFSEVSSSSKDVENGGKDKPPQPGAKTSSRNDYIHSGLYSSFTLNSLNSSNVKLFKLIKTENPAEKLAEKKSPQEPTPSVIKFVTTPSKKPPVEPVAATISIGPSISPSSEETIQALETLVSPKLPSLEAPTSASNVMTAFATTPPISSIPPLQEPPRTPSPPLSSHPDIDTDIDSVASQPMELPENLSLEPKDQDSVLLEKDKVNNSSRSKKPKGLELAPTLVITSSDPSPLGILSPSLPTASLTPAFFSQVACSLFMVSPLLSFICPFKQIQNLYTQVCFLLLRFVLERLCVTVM
As to conditions: protein: recombinant; tags: N-terminal GST; dsDNA, one strand shown. Put shortly:
as §1

The next test addresses T10, ETV2 (Homo sapiens, UniProt O00321 1-342).
T10 sequence: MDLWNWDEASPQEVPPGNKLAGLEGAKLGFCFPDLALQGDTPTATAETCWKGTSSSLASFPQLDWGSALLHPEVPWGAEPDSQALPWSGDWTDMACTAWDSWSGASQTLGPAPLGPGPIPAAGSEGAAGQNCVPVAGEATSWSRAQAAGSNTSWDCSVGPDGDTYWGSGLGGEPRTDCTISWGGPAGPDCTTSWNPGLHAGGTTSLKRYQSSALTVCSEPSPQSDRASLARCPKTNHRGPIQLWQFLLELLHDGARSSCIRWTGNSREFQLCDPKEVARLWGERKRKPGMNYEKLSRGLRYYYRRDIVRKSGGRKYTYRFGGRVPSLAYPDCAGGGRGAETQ
As to conditions: protein: recombinant; tags: N-terminal GST; dsDNA, one strand shown. The gist of the method: as §1

The next test concerns the target T11, ELF3 (Homo sapiens, UniProt P78545 1-371).
T11 sequence: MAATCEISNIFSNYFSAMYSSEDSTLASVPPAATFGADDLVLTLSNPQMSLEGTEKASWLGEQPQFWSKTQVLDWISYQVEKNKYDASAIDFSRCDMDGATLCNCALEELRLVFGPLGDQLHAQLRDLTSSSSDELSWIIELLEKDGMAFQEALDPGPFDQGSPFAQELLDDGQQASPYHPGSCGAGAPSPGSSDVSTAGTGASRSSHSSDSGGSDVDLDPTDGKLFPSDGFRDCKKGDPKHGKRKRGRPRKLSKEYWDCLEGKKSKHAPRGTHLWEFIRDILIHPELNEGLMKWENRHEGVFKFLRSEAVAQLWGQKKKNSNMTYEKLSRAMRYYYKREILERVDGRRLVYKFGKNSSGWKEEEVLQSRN
As to conditions: protein: recombinant; tags: N-terminal GST; dsDNA, one strand shown. The gist of the method: as §1

The target of a further test is ETV1 (Homo sapiens, UniProt P50549 1-477). The following applies: protein: recombinant; tags: N-terminal GST; dsDNA, one strand shown. The gist of the method: as §1
ETV1, sequence (P50549 whole entry): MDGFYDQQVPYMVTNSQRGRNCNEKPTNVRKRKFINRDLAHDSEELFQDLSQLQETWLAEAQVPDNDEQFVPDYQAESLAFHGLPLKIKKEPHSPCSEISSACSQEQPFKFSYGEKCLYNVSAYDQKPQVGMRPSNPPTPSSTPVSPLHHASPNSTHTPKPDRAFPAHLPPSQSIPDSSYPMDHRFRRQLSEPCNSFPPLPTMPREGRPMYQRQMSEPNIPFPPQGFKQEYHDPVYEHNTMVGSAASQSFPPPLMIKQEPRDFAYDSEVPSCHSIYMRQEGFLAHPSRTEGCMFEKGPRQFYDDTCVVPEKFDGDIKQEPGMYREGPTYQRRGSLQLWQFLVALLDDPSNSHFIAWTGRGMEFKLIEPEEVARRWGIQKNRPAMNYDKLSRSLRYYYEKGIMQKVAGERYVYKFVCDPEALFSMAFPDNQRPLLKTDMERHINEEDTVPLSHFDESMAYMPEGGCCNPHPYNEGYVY

ELF1, sequence (P32519 whole entry): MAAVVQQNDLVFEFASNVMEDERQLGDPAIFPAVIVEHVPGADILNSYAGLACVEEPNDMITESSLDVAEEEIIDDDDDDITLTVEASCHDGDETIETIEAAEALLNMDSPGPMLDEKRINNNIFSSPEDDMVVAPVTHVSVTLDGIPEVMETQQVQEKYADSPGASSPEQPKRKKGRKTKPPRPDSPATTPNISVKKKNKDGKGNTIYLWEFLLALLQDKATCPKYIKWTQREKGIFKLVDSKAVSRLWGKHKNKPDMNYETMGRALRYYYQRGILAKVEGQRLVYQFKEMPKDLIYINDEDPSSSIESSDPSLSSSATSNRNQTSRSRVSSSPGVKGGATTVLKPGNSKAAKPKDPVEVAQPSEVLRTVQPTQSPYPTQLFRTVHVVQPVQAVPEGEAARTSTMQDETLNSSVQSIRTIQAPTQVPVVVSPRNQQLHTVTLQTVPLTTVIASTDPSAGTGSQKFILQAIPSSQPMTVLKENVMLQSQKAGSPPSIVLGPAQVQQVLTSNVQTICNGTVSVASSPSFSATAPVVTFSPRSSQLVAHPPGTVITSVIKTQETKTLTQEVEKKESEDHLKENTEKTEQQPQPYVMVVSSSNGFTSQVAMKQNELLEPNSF
SPIB, sequence (Q01892 whole entry): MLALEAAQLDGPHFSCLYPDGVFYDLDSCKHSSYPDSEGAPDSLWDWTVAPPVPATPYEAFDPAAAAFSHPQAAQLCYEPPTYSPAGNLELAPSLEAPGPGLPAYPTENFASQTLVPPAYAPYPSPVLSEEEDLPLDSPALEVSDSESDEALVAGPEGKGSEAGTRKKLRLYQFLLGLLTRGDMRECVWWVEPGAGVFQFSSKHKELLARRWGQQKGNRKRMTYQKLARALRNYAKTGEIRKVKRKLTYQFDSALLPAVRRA
HSF1, sequence (Q00613 whole entry): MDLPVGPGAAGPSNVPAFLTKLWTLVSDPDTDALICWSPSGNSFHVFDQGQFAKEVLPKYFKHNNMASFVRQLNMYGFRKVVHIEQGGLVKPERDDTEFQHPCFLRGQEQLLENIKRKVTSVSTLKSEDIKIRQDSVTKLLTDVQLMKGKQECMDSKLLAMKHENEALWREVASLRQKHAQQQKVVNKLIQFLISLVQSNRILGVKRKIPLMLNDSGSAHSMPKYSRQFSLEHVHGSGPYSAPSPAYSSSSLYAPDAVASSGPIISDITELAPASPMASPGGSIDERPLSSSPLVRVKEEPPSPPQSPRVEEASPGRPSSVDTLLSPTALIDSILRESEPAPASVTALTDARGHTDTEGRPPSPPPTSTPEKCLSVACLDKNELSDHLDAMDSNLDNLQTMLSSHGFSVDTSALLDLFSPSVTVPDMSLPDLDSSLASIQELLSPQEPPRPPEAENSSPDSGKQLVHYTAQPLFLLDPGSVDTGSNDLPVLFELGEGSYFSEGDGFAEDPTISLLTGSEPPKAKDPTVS
ELF4, sequence (Q99607 whole entry): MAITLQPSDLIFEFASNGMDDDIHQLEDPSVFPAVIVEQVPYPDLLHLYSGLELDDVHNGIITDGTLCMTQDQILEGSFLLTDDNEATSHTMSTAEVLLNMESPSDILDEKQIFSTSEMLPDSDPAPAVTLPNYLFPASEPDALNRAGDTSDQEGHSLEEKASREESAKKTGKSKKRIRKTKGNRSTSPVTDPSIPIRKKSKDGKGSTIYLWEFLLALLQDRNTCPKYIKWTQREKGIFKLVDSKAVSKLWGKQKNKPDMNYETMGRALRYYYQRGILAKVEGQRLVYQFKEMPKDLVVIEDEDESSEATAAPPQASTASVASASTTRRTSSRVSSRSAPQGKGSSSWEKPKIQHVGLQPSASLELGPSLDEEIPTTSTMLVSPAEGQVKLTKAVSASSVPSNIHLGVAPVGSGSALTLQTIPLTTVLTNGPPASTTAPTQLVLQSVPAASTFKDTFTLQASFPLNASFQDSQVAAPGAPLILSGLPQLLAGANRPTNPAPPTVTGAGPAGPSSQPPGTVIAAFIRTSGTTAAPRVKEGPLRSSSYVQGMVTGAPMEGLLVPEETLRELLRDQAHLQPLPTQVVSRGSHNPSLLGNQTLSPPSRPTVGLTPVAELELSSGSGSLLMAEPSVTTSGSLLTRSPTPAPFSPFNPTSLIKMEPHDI
ETV5, sequence (P41161 whole entry): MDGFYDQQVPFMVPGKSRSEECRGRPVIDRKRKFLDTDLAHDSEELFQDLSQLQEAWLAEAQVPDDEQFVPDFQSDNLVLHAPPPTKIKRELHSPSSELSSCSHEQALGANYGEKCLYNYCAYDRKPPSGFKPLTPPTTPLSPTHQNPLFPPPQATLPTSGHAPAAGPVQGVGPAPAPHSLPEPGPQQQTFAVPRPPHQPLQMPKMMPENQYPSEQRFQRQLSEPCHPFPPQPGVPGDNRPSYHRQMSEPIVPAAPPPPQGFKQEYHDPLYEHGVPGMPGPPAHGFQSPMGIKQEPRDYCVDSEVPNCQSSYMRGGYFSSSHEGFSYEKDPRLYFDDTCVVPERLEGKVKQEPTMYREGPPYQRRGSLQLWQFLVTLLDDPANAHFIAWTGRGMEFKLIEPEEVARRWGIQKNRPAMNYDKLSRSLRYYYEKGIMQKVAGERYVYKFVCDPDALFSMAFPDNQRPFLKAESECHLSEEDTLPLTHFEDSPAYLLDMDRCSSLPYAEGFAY

As for CGTACA, the binding signal with FLI1 is 1.18 fold enrichment (6-mer frequency, TF over GST control); in the test with ELK1, 1.19 fold enrichment (6-mer frequency, TF over GST control); in the test with GABPA, 1.17 fold enrichment (6-mer frequency, TF over GST control); with ERG it was 1.17 fold enrichment (6-mer frequency, TF over GST control); with ELF1, 1.26 fold enrichment (6-mer frequency, TF over GST control); with EHF, 1.16 fold enrichment (6-mer frequency, TF over GST control). The binding signal with SPI1 was 1.12 fold enrichment (6-mer frequency, TF over GST control); with SPIB it was 1.1 fold enrichment (6-mer frequency, TF over GST control); in the test with ELK3 it was 1.16 fold enrichment (6-mer frequency, TF over GST control); with FEV it was 1.2 fold enrichment (6-mer frequency, TF over GST control); in the test with ETV5, 1.22 fold enrichment (6-mer frequency, TF over GST control); with HSF1, 1.02 fold enrichment (6-mer frequency, TF over GST control). The binding signal with SPIC was 1.31 fold enrichment (6-mer frequency, TF over GST control); in the test with ELF4, 1.2 fold enrichment (6-mer frequency, TF over GST control); with ELK4 it was 1.24 fold enrichment (6-mer frequency, TF over GST control); in the test with ETV2, 1.36 fold enrichment (6-mer frequency, TF over GST control); with ELF3 it was 1.27 fold enrichment (6-mer frequency, TF over GST control); with ETV1, 1.13 fold enrichment (6-mer frequency, TF over GST control).
